Out of some 48,000 compounds screened, about 13,000 (27%) showed an effect of 50% or more. The list shows a part of the results.
The compounds below were run on Wolbachia pipientis (assay: Anti-Wolbachia Cell-Based Screen). Settings: 5 µM.
Type: functional
Set-up: scale not given: in the data most compounds retested in dose-response had high values

Structure (SMILES) | Percent Effect [%]
COc1ccnc(N2CCCN(C(=O)CCc3cnn(C)c3)CC2)n1 | -25.81
O=C1N[C@@H]2CCN(C(=O)C3CC3)[C@@H]2C(=O)N1c1ccccc1 | -5.528
CCc1nc(CN(Cc2cccs2)CC2CCCO2)no1 (stereo not drawn) | 3.529
COc1cc(C(C)NCc2c[nH]nc2C)ccc1OCCO (stereo not drawn) | -5.579
CCC/C=C/c1ccc(CN2CCCC2)cn1 | -3.861
Cc1ncccc1NC(=O)[C@@H]1C[C@@H]2CCN(Cc3cccs3)C[C@H]2O1.O=C(O)C(F)(F)F.O=C(O)C(F)(F)F | -1.319
Cc1ccc(S(=O)(=O)NC(C)C#N)cc1Br (stereo not drawn) | -6.675
Cc1nocc1C(=O)N1CCc2c(CN(C)C)nn(C)c2C1 | 93.65
NC(=O)c1csc(N2C[C@@H](CN3CCCCC3)[C@@H](CO)C2)n1 | 104.1
Clc1cc(Cl)cc(CN2CCC(NCc3ncc[nH]3)CC2)c1 | 21.36
O=C1C[C@H]2CC[C@@H](CN1)N2C(=O)Cc1ccsc1 | 116.9
Cc1ccn(-c2ccc(NCc3ccccc3F)nn2)n1 | -4.619
Cc1nnc(CN2CCCC2c2ccc3c(c2)OCCCO3)n1C (stereo not drawn) | -16.28
COc1ccc(CN2CCCn3nnc(COCC4CC4)c3C2)cc1.O=C(O)C(F)(F)F | -11.72
COCCN1C(=O)CC(N2CCN(c3ccc(OC)cc3)CC2)C1=O (stereo not drawn) | 6.624
Cc1nc2n(n1)CC(NCCCc1nc(-c3cccs3)no1)CC2 (stereo not drawn) | -18.09
Cc1cnn(CC2CCCN2C(=O)c2csc(C(C)C)n2)c1 (stereo not drawn) | 113.9
Cc1nc(C2CCCN(C(=O)c3ccncc3)C2)c2sccn12 (stereo not drawn) | 112
Cc1nc(CSc2ccc(C(F)(F)F)cn2)no1 | -11.09
O=S(=O)(NCC1(O)CCOc2ccccc21)c1ccc(Cl)s1 (stereo not drawn) | -0.7436
CS(=O)(=O)N[C@@H]1CN(Cc2ccccc2)C[C@@H]2CCCO[C@@H]21 | -3.887

Structure (SMILES) | Percent Effect [%]
CC(c1cccc(-c2ncccc2C#N)c1)N(C)C (stereo not drawn) | 104.1
O=C(NC1CC1)[C@@H]1CCO[C@@H]2CCN(CCc3ccccc3)C[C@@H]21.O=C(O)C(F)(F)F | 121.8
CCS(=O)(=O)Cc1nnnn1-c1ccccc1 | 1.834
CCS(=O)(=O)N1CCOC(CCCc2ccccc2)C1 (stereo not drawn) | -15.33
O=C(Cc1ccc(-c2ccccc2)cc1)N1CCOCC(O)C1 (stereo not drawn) | -43.76
Cc1cnn(CC2CN(Cc3csc(C(C)C)n3)CCO2)c1 (stereo not drawn) | 144.1
N#Cc1cc(NC(=O)c2ccccn2)ccc1N1CCC(O)CC1 | -12.43
COc1ncc(CN2CCOC(Cc3cccc4ccccc34)C2)cn1 (stereo not drawn) | -6.808
Cc1cc(C)n(CC2CN(CC(=O)N3CCC3)CCO2)n1 (stereo not drawn) | 107.3
Cc1noc(C)c1CCNc1nccc(CCC(F)(F)F)n1 | 1.118
CC(=O)N1CCc2ccccc2C1CC(=O)NCc1nnc(C)o1 (stereo not drawn) | -6.807
CC(C)N(C)C(=O)C1=NOC2(CCN(C(=O)c3ccccn3)C2)C1 (stereo not drawn) | 12.65
O=C(O)C(F)(F)F.O=C(O)C(F)(F)F.O=C(O)c1cc2c(nc1N1CCCC1)CCN(C1CCOCC1)CC2 | -7.138
N#Cc1cccnc1NCCNC(=O)N1CCCC(N2CCCC2)C1 (stereo not drawn) | 15.17
Cc1nc2c(c(=O)n1C)CN(C(=O)C1CCCN(C(N)=O)C1)C2 (stereo not drawn) | 11.31
CN(C)C(=O)c1nc(CN2C(=O)OC[C@@H]2c2ccccc2)no1 | 1.255
CSc1nsc(NC(=O)c2cc(C3CC3)nn2C)n1 | 105.4
c1ccc(CN2CCC(NCCSc3cnn[nH]3)C2)cc1 (stereo not drawn) | -16.66
CCOc1ncccc1CNC(=O)N1CCCC1c1ccncc1 (stereo not drawn) | 0.3129
Cc1c(C)c(C)c2[nH]c(-c3cn(C4CCNCC4)nn3)nc2c1C | 5.399
c1c(CN2CCCCC2)nc2n1CCN(CC1CC1)C2 | 5.412

Structure (SMILES) | Percent Effect [%]
O=c1[nH]nc2c(S(=O)(=O)N3CCCC3)cccn12 | 132.4
CN(C)CCN(C)S(=O)(=O)CC1CCOCC1 | 3.137
Cc1cc(C)n(CCN(C)c2ccc(-c3nc(C4CC4)no3)cn2)n1 | -7.447
O=CO.c1nc(CN2CCCC(Cc3ccc(NC4CCCC4)nn3)C2)c[nH]1 (stereo not drawn) | 168.2
Cc1nn(C)c(C)c1CCC(=O)OCC(=O)N1CCc2sccc2C1 | -1.071
Cn1cc(N2C[C@@H]3CN(CC4CCOCC4)C[C@@H]3C2=O)cn1.O=C(O)C(F)(F)F | -5.316
O=C(O)c1ccc(S(=O)(=O)Nc2ccccc2CC(F)(F)F)c(F)c1 | -4.395
Cc1nc(NCCN2CCCC2=O)cc(C2CN(C(C)C)CCO2)n1 (stereo not drawn) | 108.1
Cc1cc(CC2COc3ccccc3C2)cnc1N (stereo not drawn) | -19.29
O=C(c1ccc(-n2ccnc2)nc1)N1CCCC(n2cccn2)C1 (stereo not drawn) | -14.33
COCCN1CCC2(CC1)CC(N1CCOCC1)c1ccc(C)cc12.O=C(O)C(F)(F)F.O=C(O)C(F)(F)F (stereo not drawn) | -12.46
Cl.NC(=O)c1ccc(CNC2CC2)cc1 | 11.53
Cc1nn(C)c(Cl)c1C1CCCN1CC(=O)NCc1ccccn1 (stereo not drawn) | -3.313
Cn1cnn(Cc2ccccc2F)c1=O | -4.03
CCS(=O)(=O)CCNC(=O)NCc1ccccc1-n1cccn1 | -14.43
NC(=O)CN1CCCC1c1csc(Nc2cnccn2)n1 (stereo not drawn) | 66.85
CNc1ncc(CN2CCC(c3nnsc3S(C)(=O)=O)CC2)cn1 | 122
CC(C)(C)c1ncc(C(=O)NCCNC(=O)c2ccco2)s1 | 107.2
Cn1cc(Cl)c(CN2CCn3nc(C(=O)Nc4ccccc4)cc3C2)n1 | -7.275
NC(=O)CN1CCCN(C(=O)c2ccn(-c3ccc(F)cc3)n2)CC1 | 9.69
CS(=O)(=O)CCn1ccc(NCc2ccc(C#N)cc2)n1 | 4.656

From ChEMBL document CHEMBL3988442, “University of Dundee, Small-Polar-MMV Screening Library” (2021)
